# Measured values published in the supplement of paper PMC4466140.
# Columns and labels:
# Assay in all cases: SPOT peptide array binding signal intensity (averaged, normalized) (arbitrary units (background-subtracted, floor 0; scale differs between SH3 domains)); higher = stronger binding of the SH3 domain to the peptide
# [1] = molecular target: CaNbp2
# Outline: (§1)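 GST-fused SH3 domains from four yeast species were expressed in E. coli BL21(DE3), purified on glutathione Sepharose and incubated at 10 μg/ml overnight at 4°C in TBS-based blocking buffer on cellulose membranes carrying synthetic 15-mer peptides, with cysteines replaced by serines. Bound protein was detected with anti-GST antibody, an HRP anti-mouse secondary and luminol, then imaged and quantified with Genespotter. Binding signal is the normalized, background-subtracted spot intensity averaged over replicates, in arbitrary units that differ between domains.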
# [2] = molecular target: CaRvs167
# Outline: as §1
# [3] = molecular target: CaRvs167-3
# Outline: as §1
# [4] = molecular target: CaSho1
# Outline: as §1
# [5] = molecular target: CaSla1-D1-D2
# Outline: as §1
# [6] = molecular target: CaSla1-D3
# Outline: as §1
# [7] = molecular target: ScAbp1
# Outline: as §1
# [8] = molecular target: ScBbc1
# Outline: as §1
# [9] = molecular target: ScBem1-D1
# Outline: as §1
# [10] = molecular target: ScBzz1-D1
# Outline: as §1
# [11] = molecular target: ScBzz1-D2
# Outline: as §1
# [12] = molecular target: ScCyk3
# Outline: as §1
# [13] = molecular target: ScFus1
# Outline: as §1
# [14] = molecular target: ScHof1
# Outline: as §1
# [15] = molecular target: ScHse1
# Outline: as §1
# [16] = molecular target: ScLsb1
# Outline: as §1
# [17] = molecular target: ScLsb2
# Outline: as §1
# [18] = molecular target: ScLsb3
# Outline: as §1
# [19] = molecular target: ScLsb4
# Outline: as §1
# [20] = molecular target: ScMyo3
# Outline: as §1
# [21] = molecular target: ScMyo5
# Outline: as §1
# [22] = molecular target: ScNbp2
# Outline: as §1
# [23] = molecular target: ScPex13
# Outline: as §1
# [24] = molecular target: ScRvs167
# Outline: as §1
# [25] = molecular target: ScSho1
# Outline: as §1
# [26] = molecular target: ScSla1-D1-D2
# Outline: as §1
# [27] = molecular target: ScSla1-D3
# Outline: as §1
# [28] = molecular target: SpAbp1-D1
# Outline: as §1
# [29] = molecular target: SpBbc1
# Outline: as §1
# [30] = molecular target: SpBzz1-D1
# Outline: as §1
# [31] = molecular target: SpBzz1-D2
# Outline: as §1
# [32] = molecular target: SpCyk3
# Outline: as §1
# [33] = molecular target: SpHof1
# Outline: as §1
# [34] = molecular target: SpHof1-2
# Outline: as §1
# [35] = molecular target: SpHof1-3
# Outline: as §1
# [36] = molecular target: SpHse1
# Outline: as §1
# [37] = molecular target: SpLsb1
# Outline: as §1
# [38] = molecular target: SpLsb4
# Outline: as §1
# [39] = molecular target: SpMyo1
# Outline: as §1
# [40] = molecular target: SpNbp2
# Outline: as §1
# [41] = molecular target: SpPex13
# Outline: as §1
# [42] = molecular target: SpRvs167
# Outline: as §1
# [43] = molecular target: SpSla1-D1-D2
# Outline: as §1
# [44] = molecular target: SpSla1-D3
# Outline: as §1
# [45] = molecular target: AgAbp1
# Outline: as §1
# [46] = molecular target: AgBbc1
# Outline: as §1
# [47] = molecular target: AgBem1-D1
# Outline: as §1
# [48] = molecular target: AgBzz1-D1
# Outline: as §1
# [49] = molecular target: AgBzz1-D2
# Outline: as §1
# [50] = molecular target: AgCyk3
# Outline: as §1
# [51] = molecular target: AgFus1
# Outline: as §1
# [52] = molecular target: AgHof1
# Outline: as §1
# [53] = molecular target: AgHse1
# Outline: as §1
# [54] = molecular target: AgLsb1
# Outline: as §1
# [55] = molecular target: AgLsb4
# Outline: as §1
# [56] = molecular target: AgMyo5
# Outline: as §1
# [57] = molecular target: AgNbp2
# Outline: as §1
# [58] = molecular target: AgRvs167
# Outline: as §1
# [59] = molecular target: AgSho1
# Outline: as §1
# [60] = molecular target: AgSla1-D1-D2
# Outline: as §1
# [61] = molecular target: AgSla1-D3
# Outline: as §1
# [62] = molecular target: CaAbp1-D1
# Outline: as §1
# [63] = molecular target: CaAbp1-D2
# Outline: as §1
# [64] = molecular target: CaBbc1
# Outline: as §1
# [65] = molecular target: CaBem1-D1
# Outline: as §1
# [66] = molecular target: CaBzz1-D1
# Outline: as §1
# [67] = molecular target: CaBzz1-D2
# Outline: as §1
# [68] = molecular target: CaCyk3
# Outline: as §1
# [69] = molecular target: CaFus1
# Outline: as §1
# [70] = molecular target: CaHof1
# Outline: as §1
# [71] = molecular target: CaHse1
# Outline: as §1
# [72] = molecular target: CaLsb1
# Outline: as §1
# [73] = molecular target: CaLsb4
# Outline: as §1
# [74] = molecular target: CaMyo5
# Outline: as §1
binder,measurement,setting,value
PSRRAPLQLPQLVNK,SPOT peptide array binding signal intensity,[1],324
same,SPOT peptide array binding signal intensity,[2],6
same,SPOT peptide array binding signal intensity,[3],≤ 0
same,SPOT peptide array binding signal intensity,[4],6
same,SPOT peptide array binding signal intensity,[5],21
same,SPOT peptide array binding signal intensity,[6],≤ 0
same,SPOT peptide array binding signal intensity,[7],13
same,SPOT peptide array binding signal intensity,[8],11.5
same,SPOT peptide array binding signal intensity,[9],11
same,SPOT peptide array binding signal intensity,[10],12
same,SPOT peptide array binding signal intensity,[11],10
same,SPOT peptide array binding signal intensity,[12],≤ 0
same,SPOT peptide array binding signal intensity,[13],≤ 0
same,SPOT peptide array binding signal intensity,[14],0.5
same,SPOT peptide array binding signal intensity,[15],35.5
same,SPOT peptide array binding signal intensity,[16],123
same,SPOT peptide array binding signal intensity,[17],5
same,SPOT peptide array binding signal intensity,[18],86
same,SPOT peptide array binding signal intensity,[19],≤ 0
same,SPOT peptide array binding signal intensity,[20],≤ 0
same,SPOT peptide array binding signal intensity,[21],1.5
same,SPOT peptide array binding signal intensity,[22],17
same,SPOT peptide array binding signal intensity,[23],≤ 0
same,SPOT peptide array binding signal intensity,[24],5.67
same,SPOT peptide array binding signal intensity,[25],35
same,SPOT peptide array binding signal intensity,[26],394
same,SPOT peptide array binding signal intensity,[27],32
same,SPOT peptide array binding signal intensity,[28],59
same,SPOT peptide array binding signal intensity,[29],≤ 0
same,SPOT peptide array binding signal intensity,[30],134
same,SPOT peptide array binding signal intensity,[31],≤ 0
same,SPOT peptide array binding signal intensity,[32],≤ 0
same,SPOT peptide array binding signal intensity,[33],7.75
same,SPOT peptide array binding signal intensity,[34],1.25
same,SPOT peptide array binding signal intensity,[35],89.8
same,SPOT peptide array binding signal intensity,[36],≤ 0
same,SPOT peptide array binding signal intensity,[37],45.2
same,SPOT peptide array binding signal intensity,[38],2
same,SPOT peptide array binding signal intensity,[39],0.5
same,SPOT peptide array binding signal intensity,[40],3
same,SPOT peptide array binding signal intensity,[41],≤ 0
same,SPOT peptide array binding signal intensity,[42],1.67
same,SPOT peptide array binding signal intensity,[43],≤ 0
same,SPOT peptide array binding signal intensity,[44],≤ 0
NIKVLLNPKLGKPVK,SPOT peptide array binding signal intensity,[45],15
same,SPOT peptide array binding signal intensity,[46],10.2
same,SPOT peptide array binding signal intensity,[47],4
same,SPOT peptide array binding signal intensity,[48],13
same,SPOT peptide array binding signal intensity,[49],73.5
same,SPOT peptide array binding signal intensity,[50],≤ 0
same,SPOT peptide array binding signal intensity,[51],316
same,SPOT peptide array binding signal intensity,[52],17
same,SPOT peptide array binding signal intensity,[53],760
same,SPOT peptide array binding signal intensity,[54],≤ 0
same,SPOT peptide array binding signal intensity,[55],61
same,SPOT peptide array binding signal intensity,[56],2.5
same,SPOT peptide array binding signal intensity,[57],31.5
same,SPOT peptide array binding signal intensity,[58],4
same,SPOT peptide array binding signal intensity,[59],108
same,SPOT peptide array binding signal intensity,[60],39.5
same,SPOT peptide array binding signal intensity,[61],7.5
same,SPOT peptide array binding signal intensity,[62],407
same,SPOT peptide array binding signal intensity,[63],32.5
same,SPOT peptide array binding signal intensity,[64],15.2
same,SPOT peptide array binding signal intensity,[65],0.5
same,SPOT peptide array binding signal intensity,[66],160
same,SPOT peptide array binding signal intensity,[67],48.5
same,SPOT peptide array binding signal intensity,[68],≤ 0
same,SPOT peptide array binding signal intensity,[69],968
same,SPOT peptide array binding signal intensity,[70],≤ 0
same,SPOT peptide array binding signal intensity,[71],9
same,SPOT peptide array binding signal intensity,[72],2
same,SPOT peptide array binding signal intensity,[73],16
same,SPOT peptide array binding signal intensity,[74],4.5
same,SPOT peptide array binding signal intensity,[1],325
same,SPOT peptide array binding signal intensity,[2],105
same,SPOT peptide array binding signal intensity,[3],752
same,SPOT peptide array binding signal intensity,[4],700
same,SPOT peptide array binding signal intensity,[5],2
same,SPOT peptide array binding signal intensity,[6],26
same,SPOT peptide array binding signal intensity,[7],48
same,SPOT peptide array binding signal intensity,[8],0.25
same,SPOT peptide array binding signal intensity,[9],7
same,SPOT peptide array binding signal intensity,[10],32
same,SPOT peptide array binding signal intensity,[11],207
same,SPOT peptide array binding signal intensity,[12],10.5
same,SPOT peptide array binding signal intensity,[13],527
same,SPOT peptide array binding signal intensity,[14],1.25
same,SPOT peptide array binding signal intensity,[15],1460
same,SPOT peptide array binding signal intensity,[16],5.75
same,SPOT peptide array binding signal intensity,[17],1
same,SPOT peptide array binding signal intensity,[18],1.53e-05
same,SPOT peptide array binding signal intensity,[19],3
same,SPOT peptide array binding signal intensity,[20],1
same,SPOT peptide array binding signal intensity,[21],1
same,SPOT peptide array binding signal intensity,[22],29
same,SPOT peptide array binding signal intensity,[23],4.5
same,SPOT peptide array binding signal intensity,[24],21.8
same,SPOT peptide array binding signal intensity,[25],696
same,SPOT peptide array binding signal intensity,[26],42
same,SPOT peptide array binding signal intensity,[27],7.75
same,SPOT peptide array binding signal intensity,[28],30.5
same,SPOT peptide array binding signal intensity,[29],11.2
same,SPOT peptide array binding signal intensity,[30],132
same,SPOT peptide array binding signal intensity,[31],≤ 0
same,SPOT peptide array binding signal intensity,[32],≤ 0
same,SPOT peptide array binding signal intensity,[33],75.5
same,SPOT peptide array binding signal intensity,[34],13
same,SPOT peptide array binding signal intensity,[35],640
same,SPOT peptide array binding signal intensity,[36],558
same,SPOT peptide array binding signal intensity,[37],1.75
same,SPOT peptide array binding signal intensity,[38],26
same,SPOT peptide array binding signal intensity,[39],≤ 0
same,SPOT peptide array binding signal intensity,[40],95.5
same,SPOT peptide array binding signal intensity,[41],13
same,SPOT peptide array binding signal intensity,[42],18.2
same,SPOT peptide array binding signal intensity,[43],≤ 0
same,SPOT peptide array binding signal intensity,[44],4
